Reference: PubChem BioAssay (EPA / NIEHS)
The source made the active and inactive calls. Rule for the calls: active = hit-call score of the fitted dose curve at least 0.9, where 1 is the maximum; inactive = score below 0.9.

read-out: Fatty acid synthase (Homo sapiens) (UniProt P49327); assay: LTEA_HepaRG_FASN: Life Technologies and Expression Analysis (LTEA) Assay for Fatty Acid Synthase (FASN) using HepaRG (AID 2283448); conditions: mRNA level, 48 h; actives raise or lower the signal;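 for AC50: differentiated human HepaRG liver cells in serum-free induction medium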
In short: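 HepaRG, 48 h exposure, 8-pt half-log series top 100 uM, 0.5% DMSO vehicle, duplicates. Readout: FASN transcript by Fluidigm qRT-PCR; housekeeping-normalized; bidirectional curve fit vs DMSO baseline.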

Sequence of Fatty acid synthase (Homo sapiens) (P49327 whole entry, looked up): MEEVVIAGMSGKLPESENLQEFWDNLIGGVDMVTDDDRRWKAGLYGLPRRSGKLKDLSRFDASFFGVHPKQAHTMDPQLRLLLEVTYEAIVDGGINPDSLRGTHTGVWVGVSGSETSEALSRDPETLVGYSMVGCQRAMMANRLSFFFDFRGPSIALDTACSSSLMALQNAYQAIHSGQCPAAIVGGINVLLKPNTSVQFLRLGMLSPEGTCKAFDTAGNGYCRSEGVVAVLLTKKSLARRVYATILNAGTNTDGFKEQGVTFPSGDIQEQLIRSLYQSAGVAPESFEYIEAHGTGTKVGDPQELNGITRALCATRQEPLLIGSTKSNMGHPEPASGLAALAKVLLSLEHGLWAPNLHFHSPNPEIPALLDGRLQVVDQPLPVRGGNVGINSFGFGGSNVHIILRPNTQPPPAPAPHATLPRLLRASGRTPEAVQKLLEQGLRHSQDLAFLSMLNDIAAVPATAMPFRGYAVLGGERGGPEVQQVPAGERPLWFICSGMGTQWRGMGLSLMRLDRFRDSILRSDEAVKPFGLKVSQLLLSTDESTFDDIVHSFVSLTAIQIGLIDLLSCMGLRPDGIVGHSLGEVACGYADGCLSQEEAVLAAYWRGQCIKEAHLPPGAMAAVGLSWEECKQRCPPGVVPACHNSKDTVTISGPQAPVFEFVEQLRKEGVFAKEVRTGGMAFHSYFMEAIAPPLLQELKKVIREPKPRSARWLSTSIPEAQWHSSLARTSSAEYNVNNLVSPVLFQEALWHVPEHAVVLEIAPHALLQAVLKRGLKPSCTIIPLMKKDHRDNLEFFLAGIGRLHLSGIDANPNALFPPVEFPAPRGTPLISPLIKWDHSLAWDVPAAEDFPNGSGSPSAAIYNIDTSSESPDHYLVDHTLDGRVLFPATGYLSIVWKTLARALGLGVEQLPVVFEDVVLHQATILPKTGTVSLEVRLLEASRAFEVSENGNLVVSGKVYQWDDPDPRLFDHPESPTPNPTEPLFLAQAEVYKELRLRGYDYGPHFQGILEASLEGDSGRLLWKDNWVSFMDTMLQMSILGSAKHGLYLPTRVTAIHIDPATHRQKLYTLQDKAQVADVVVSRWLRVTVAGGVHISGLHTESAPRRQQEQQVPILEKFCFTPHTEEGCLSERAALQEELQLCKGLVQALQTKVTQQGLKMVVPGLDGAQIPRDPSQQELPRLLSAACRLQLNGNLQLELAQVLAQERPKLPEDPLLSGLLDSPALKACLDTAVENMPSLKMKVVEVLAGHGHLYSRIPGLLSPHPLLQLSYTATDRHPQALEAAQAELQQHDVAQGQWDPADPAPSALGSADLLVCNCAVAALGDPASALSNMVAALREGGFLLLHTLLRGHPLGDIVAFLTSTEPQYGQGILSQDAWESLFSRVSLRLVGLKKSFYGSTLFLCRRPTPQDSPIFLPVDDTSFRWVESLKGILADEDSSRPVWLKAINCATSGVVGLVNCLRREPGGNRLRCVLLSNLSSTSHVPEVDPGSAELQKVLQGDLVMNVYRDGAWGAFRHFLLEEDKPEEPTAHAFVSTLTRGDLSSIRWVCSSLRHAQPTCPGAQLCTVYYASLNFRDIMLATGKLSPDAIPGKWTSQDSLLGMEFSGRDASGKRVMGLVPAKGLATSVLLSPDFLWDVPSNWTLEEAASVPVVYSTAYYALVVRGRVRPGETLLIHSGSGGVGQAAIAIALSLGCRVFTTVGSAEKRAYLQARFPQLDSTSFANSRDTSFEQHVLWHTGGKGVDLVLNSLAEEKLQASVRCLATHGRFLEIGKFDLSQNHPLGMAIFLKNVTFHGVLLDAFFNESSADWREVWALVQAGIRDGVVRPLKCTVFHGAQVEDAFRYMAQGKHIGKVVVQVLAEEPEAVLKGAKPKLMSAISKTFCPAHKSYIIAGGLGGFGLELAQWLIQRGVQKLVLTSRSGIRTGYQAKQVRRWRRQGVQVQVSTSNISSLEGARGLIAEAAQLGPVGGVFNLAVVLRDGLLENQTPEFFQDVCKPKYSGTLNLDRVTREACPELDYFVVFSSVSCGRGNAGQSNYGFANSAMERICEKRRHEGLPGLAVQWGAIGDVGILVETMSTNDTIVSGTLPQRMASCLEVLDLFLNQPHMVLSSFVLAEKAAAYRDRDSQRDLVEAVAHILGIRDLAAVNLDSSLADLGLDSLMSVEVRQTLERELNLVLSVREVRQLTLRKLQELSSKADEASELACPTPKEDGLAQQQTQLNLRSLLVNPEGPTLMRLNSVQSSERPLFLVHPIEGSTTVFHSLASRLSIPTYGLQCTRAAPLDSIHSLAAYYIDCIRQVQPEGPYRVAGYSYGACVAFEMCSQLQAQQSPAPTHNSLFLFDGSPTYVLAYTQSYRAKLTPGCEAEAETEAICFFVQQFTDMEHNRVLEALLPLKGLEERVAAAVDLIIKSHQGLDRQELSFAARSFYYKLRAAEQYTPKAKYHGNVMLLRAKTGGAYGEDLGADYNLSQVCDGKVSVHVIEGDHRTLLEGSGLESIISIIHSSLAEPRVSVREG

| SMILES | outcome | AC50 |
| --- | --- | --- |
| CC(C)N(C(=O)SCC(Cl)=C(Cl)Cl)C(C)C | inactive | – |
| CCOP(=S)(Oc1cnc(C(C)(C)C)nc1)OC(C)C (stereo unspecified) | – | 82.4 µM (active) |
| C#CCC1=C(C)C(OC(=O)C2C(C=C(C)C)C2(C)C)CC1=O (stereo unspecified) | inactive | – |
| CCCSP(=O)(OCC)SCCC | inactive | – |
| C[Si](Cn1cncn1)(c1ccc(F)cc1)c1ccc(F)cc1 | – | 91.6 µM (active) |
| CNC(=O)ON=C(C)SC | inactive | – |
| CNc1cnn(-c2cccc(C(F)(F)F)c2)c(=O)c1Cl | – | 18 µM (active) |
| CCCCSP(=O)(SCCCC)SCCCC | inactive | – |
| CCOC(=O)CC(SP(=O)(OC)OC)C(=O)OCC (stereo unspecified) | inactive | – |
| CCCCOC(=O)[C@@H](C)Oc1ccc(Oc2ccc(C#N)cc2F)cc1 | inactive | – |
| CCCSP(=O)(OCC)Oc1ccc(Br)cc1Cl (stereo unspecified) | inactive | – |
| CON=C(C(=O)OC)c1ccccc1CON=C(C)c1cccc(C(F)(F)F)c1 | inactive | – |
| CCC(CC)Nc1c([N+](=O)[O-])cc(C)c(C)c1[N+](=O)[O-] | inactive | – |
| CSc1nc(NC(C)C)nc(NC(C)C)n1 | inactive | – |
| CNC(=O)ON=C(SC)C(=O)N(C)C | inactive | – |
| CCNc1nc(Cl)nc(NC(C)(C)C#N)n1 | inactive | – |
| O=c1ccc(=O)[nH][nH]1 | inactive | – |

| SMILES | outcome | AC50 |
| --- | --- | --- |
| S=C1NCCN1 | inactive | – |
| CC(COc1ccc(Oc2ccccc2)cc1)Oc1ccccn1 (stereo unspecified) | – | 30.5 µM (active) |
| CCOP(=S)(OCC)OC(Cl)C(Cl)(Cl)Cl (stereo unspecified) | inactive | – |
| COc1cccc(C(=O)NN(C(=O)c2cc(C)cc(C)c2)C(C)(C)C)c1C | inactive | – |
| CCc1cccc(C)c1N(C(=O)CCl)C(C)COC (stereo unspecified) | inactive | – |
| CN(C)C(=O)Nc1cccc(C(F)(F)F)c1 | inactive | – |
| CCCCN(CC)c1c([N+](=O)[O-])cc(C(F)(F)F)cc1[N+](=O)[O-] | inactive | – |
| C=C(C)[C@H]1Cc2c(ccc3c2O[C@@H]2COc4cc(OC)c(OC)cc4[C@@H]2C3=O)O1 | – | 20.8 µM (active) |
| CCOP(=O)(NC(C)C)Oc1ccc(SC)c(C)c1 (stereo unspecified) | inactive | – |
| COc1ccc(C(=CC(=O)N2CCOCC2)c2ccc(Cl)cc2)cc1OC | inactive | – |
| C[N+]1(C)CCCCC1 | inactive | – |
| CN(C)NC(=O)CCC(=O)O | inactive | – |
| CN(C)[C@@H]1C(=O)C(C(N)=O)=C(O)[C@@]2(O)C(=O)C3=C(O)c4c(O)cccc4[C@@](C)(O)[C@H]3[C@H](O)[C@@H]12 | inactive | – |
| Cc1ccn2nc(S(=O)(=O)Nc3c(F)cccc3F)nc2n1 | inactive | – |
| CCOC(=O)COc1cc(-c2nn(C)c(OC(F)F)c2Cl)c(F)cc1Cl | inactive | – |
| COP(=O)(NC(C)=O)SC (stereo unspecified) | inactive | – |

read-out: Cyclin D2 (CCND2), CCND2 (gene 894); assay: LTEA_HepaRG_CCND2: Life Technologies and Expression Analysis (LTEA) Assay for Cyclin D2 (CCND2) using HepaRG (AID 2283449); conditions: mRNA level, 48 h; actives raise or lower the signal;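 note: CCND2 transcript measured by TaqMan qRT-PCR and normalised to three housekeeping genes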
In short: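 HepaRG, 48 h dosing, 8-pt half-log curve from 100 uM, 0.5% DMSO; duplicate wells. Readout: CCND2 transcript by microfluidic qRT-PCR, housekeeping-normalised; bidirectional fit vs DMSO baseline.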

| SMILES | outcome |
| --- | --- |
| CC(C)N(C(=O)SCC(Cl)=C(Cl)Cl)C(C)C | inactive |
| CCOP(=S)(Oc1cnc(C(C)(C)C)nc1)OC(C)C (stereo unspecified) | inactive |
| C#CCC1=C(C)C(OC(=O)C2C(C=C(C)C)C2(C)C)CC1=O (stereo unspecified) | inactive |
| CCCSP(=O)(OCC)SCCC | inactive |
| C[Si](Cn1cncn1)(c1ccc(F)cc1)c1ccc(F)cc1 | inactive |
| CNC(=O)ON=C(C)SC | inactive |
| CNc1cnn(-c2cccc(C(F)(F)F)c2)c(=O)c1Cl | inactive |
| CCCCSP(=O)(SCCCC)SCCCC | inactive |
| CCOC(=O)CC(SP(=O)(OC)OC)C(=O)OCC (stereo unspecified) | inactive |
| CCCCOC(=O)[C@@H](C)Oc1ccc(Oc2ccc(C#N)cc2F)cc1 | inactive |
| CCCSP(=O)(OCC)Oc1ccc(Br)cc1Cl (stereo unspecified) | inactive |
| CON=C(C(=O)OC)c1ccccc1CON=C(C)c1cccc(C(F)(F)F)c1 | inactive |
| CCC(CC)Nc1c([N+](=O)[O-])cc(C)c(C)c1[N+](=O)[O-] | inactive |
| CSc1nc(NC(C)C)nc(NC(C)C)n1 | inactive |
| CNC(=O)ON=C(SC)C(=O)N(C)C | inactive |
| CCNc1nc(Cl)nc(NC(C)(C)C#N)n1 | inactive |
| O=c1ccc(=O)[nH][nH]1 | inactive |

| SMILES | outcome |
| --- | --- |
| S=C1NCCN1 | inactive |
| CC(COc1ccc(Oc2ccccc2)cc1)Oc1ccccn1 (stereo unspecified) | inactive |
| CCOP(=S)(OCC)OC(Cl)C(Cl)(Cl)Cl (stereo unspecified) | inactive |
| COc1cccc(C(=O)NN(C(=O)c2cc(C)cc(C)c2)C(C)(C)C)c1C | inactive |
| CCc1cccc(C)c1N(C(=O)CCl)C(C)COC (stereo unspecified) | inactive |
| CN(C)C(=O)Nc1cccc(C(F)(F)F)c1 | inactive |
| CCCCN(CC)c1c([N+](=O)[O-])cc(C(F)(F)F)cc1[N+](=O)[O-] | inactive |
| CCOP(=S)(OCC)Oc1ccc([N+](=O)[O-])cc1 | inactive |
| C=C(C)[C@H]1Cc2c(ccc3c2O[C@@H]2COc4cc(OC)c(OC)cc4[C@@H]2C3=O)O1 | inactive |
| COc1ccc(C(=CC(=O)N2CCOCC2)c2ccc(Cl)cc2)cc1OC | inactive |
| CC1(C(=O)Nc2ccc(O)c(Cl)c2Cl)CCCCC1 | inactive |
| C[N+]1(C)CCCCC1 | inactive |
| CN(C)NC(=O)CCC(=O)O | inactive |
| CN(C)[C@@H]1C(=O)C(C(N)=O)=C(O)[C@@]2(O)C(=O)C3=C(O)c4c(O)cccc4[C@@](C)(O)[C@H]3[C@H](O)[C@@H]12 | inactive |
| Cc1ccn2nc(S(=O)(=O)Nc3c(F)cccc3F)nc2n1 | inactive |
| CCOC(=O)COc1cc(-c2nn(C)c(OC(F)F)c2Cl)c(F)cc1Cl | inactive |
